Screens deposited in PubChem by National Center for Advancing Translational Sciences (NCATS).
In the library only some 6.8% were active in any assay of this set; here they are far more common.
MCF10A rerep: induces DNA re-replication in MCF 10a normal breast cells; actives 2.9% (n = 350,000); Potency, µM (highest dose often 46.1 µM), for the others: top-dose activity, positive = re-replication, usual class: activators; MCF 10A DNA re-replication, Hoechst nuclear intensity, 48 h; AID 624296; further: % of control where 0% means no effect; nearly all actives have a fitted effect of over 50% in size
PTAP TSG101 blk: blocks PTAP/TSG101 interaction to inhibit HIV-1 budding; Q99816; Fluorescence polarization, FITC-PTAP peptide / Tsg101 binding; Potency, µM (doses to about 115 µM), for the others: top-dose activity change, negative = inhibition, most hits filed as inhibitors; 340,000 tested, under 10 active; AID 493005; active means well fitted inhibition curve with a large enough effect in the main read-out, with a control signal flat, not every such curve was filed as active; inconclusive means small, poorly fitted or top-dose-only effect, or effect the other way, or a change in a side signal; inactive means no such curve, though single readings can be large or run the other way; further: % of control where 0% means no effect
Target sequence (Q99816 whole entry, looked up): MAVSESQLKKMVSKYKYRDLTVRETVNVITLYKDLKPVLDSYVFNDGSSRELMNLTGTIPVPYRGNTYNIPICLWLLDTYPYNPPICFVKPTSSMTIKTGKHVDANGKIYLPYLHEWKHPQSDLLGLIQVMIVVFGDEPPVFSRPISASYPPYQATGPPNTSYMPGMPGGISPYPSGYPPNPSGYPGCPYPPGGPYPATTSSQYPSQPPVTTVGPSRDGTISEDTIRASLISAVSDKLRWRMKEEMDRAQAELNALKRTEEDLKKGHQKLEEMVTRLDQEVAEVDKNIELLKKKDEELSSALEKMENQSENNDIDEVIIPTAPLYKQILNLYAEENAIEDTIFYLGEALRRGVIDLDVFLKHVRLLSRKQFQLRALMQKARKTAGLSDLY
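Compounds were pin-transferred onto Tsg101 binding domain (10 uM final) in HEPES pH 7.5 buffer, then FITC-PTAP peptide was added at 50 nM final. After 20 min at RT, polarization reported peptide displacement across a qHTS concentration series.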
KB-3-1 cytotox: KB-3-1 parental cell cytotoxicity | actives 1.4% (n = 400,000) | Potency, µM (top dose mostly 46.1 µM), most hits filed as cytotoxic | AID 1347075 | KB-3-1 viability, CellTiter-Glo ATP luminescence, 72 h; further: on the % scale 0 is the no-effect control and ±100 the full control effect; nearly all actives have a fitted effect of over 60% in size
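Parental KB-3-1 viability, qHTS format: 72 h compound exposure, 37 °C; CellTiter-Glo; media-only wells and DMSO plates as controls; concentration-effect fits on corrected data.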
SW480 rerep: inducers of DNA re-replication in SW480 colon cancer cells; SW480 DNA re-replication, Hoechst DNA content imaging, 48 h; Potency, µM (doses to about 46.1 µM), without a hit: top-dose re-replication activation, actives largely listed as activators; actives 1.8% (n = 340,000); AID 624297; further: % of control where 0% means no effect; nearly all actives have a fitted effect of over 55% in size
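Image-based DNA-content assay: after two days of treatment, nuclei were labelled with the DNA dye Hoechst and imaged, and hits were compounds raising the count of nuclei showing high fluorescence intensity.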
PINK1 modulator: PINK1 expression modulation. PINK1 immunofluorescence, high-content cytometry, 24 h. Potency, µM (series often up to 76.6 µM), for inactives: at the highest dose activation (PINK1 increase), usual class: activators. actives 0.2% (n = 410,000). AID 624263; active means well fitted activation curve with a large enough effect; inconclusive means small, poorly fitted or top-dose-only effect; cell line not stated here; further: % of control where 0% means no effect; nearly all actives have a fitted effect of over 65% in size
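PINK1 protein, normally rapidly degraded, was detected by immunofluorescence after 24 hour compound treatment of a stable cell line. Titration data (5 concentrations) came from laser-scanning cytometry, with CCCP-treated wells as controls.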
KB-V1 cytotox: KB-V1 MDR subline cytotoxicity. KB-V1 MDR cells viability, CellTiter-Glo, 72 h. AID 1347076. actives 3.4% (n = 400,000). Potency, µM (highest dose often 46.1 µM), most hits filed as cytotoxic; further: on the % scale 0 is the no-effect control and ±100 the full control effect; nearly all actives have a fitted effect of over 60% in size
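KB-V1, DMEM (no phenol red) + 10% FBS; cpd pin-transferred, titration series; 72 h, 37 degrees C; CellTiter-Glo, luminescence. Data normalized, curve-fit.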
An asterisk follows results filed as active; i = inactive; ? = inconclusive; / = no result shown; [ ] = dose if it differs, or a comment. Unless noted, the call rests on the fitted dose curve; in most records, active means well fitted curve in the direction sought with a large enough effect; inconclusive means small, poorly fitted or top-dose-only effect, or another doubt; inactive means no such curve, though single readings can be large; an effect the other way counts as inactive or inconclusive. Potency means the concentration at half of the fitted maximal effect.

SMILES | MCF10A rerep | PTAP TSG101 blk | KB-3-1 cytotox | SW480 rerep | PINK1 modulator | KB-V1 cytotox
Cn1c(/C=N/NC(=O)c2ccccc2)nc2ccccc21 | 1% | 0% | i | 0% | -2%[38.3 µM] | ?
COC(=O)c1cc(C#N)c(N2CC(C)OC(C)C2)nc1C (stereo unspecified) | 17% | -5% | i | 0% | 1% | i
N#Cc1c(C(F)(F)F)cc(-c2cccs2)nc1SCC(=O)Nc1ccc(Cl)cc1 | / | / | i | / | 2% | i
Cc1ccc(NC(=S)NCc2ccccc2)cc1S(=O)(=O)N1CCCCC1 | 0% | -3% | ? | ? | ? | 13µM*
CCOc1ccc(C(=O)NC(=S)Nc2cccc(NC(=O)c3ccco3)c2)cc1[N+](=O)[O-] | ? | 1% | 18µM* | 16% | 4% | ?
CC1=C(C(=O)Nc2ccccc2)C(c2cccn2C)n2ncnc2N1 (stereo unspecified) | / | / | i | / | -3% | i
NCCN1CCN(CC(=O)N2c3ccccc3C(=O)Nc3cccnc32)CC1 | 4% | 0% | i | -3% | -1% | i
Cc1ccc2c(c1)C(c1ccccc1)N(C(=O)Cc1ccc(F)cc1)CC(=O)N2 (stereo unspecified) | / | / | i | / | -2% | i
CC1CCN(C(=O)c2ccc3c(c2NCCO)C(=O)c2ccccc2C3=O)CC1 | 9% | -3% | i | -4% | 0% | ?
COC(=O)c1c(NC(=O)CC2SC(N)=NC2=O)sc2c1CCC(C)C2 (stereo unspecified) | ? | -4% | i | -3% | -3% | i
COc1cccc(C(=O)Nc2nc(-c3ccc4c(c3)OCO4)cs2)c1 | 16µM* | 0% | i | 11% | 9% | ?
Cc1ccc(N2C(=O)C3C4C=CC(CNC(=S)Nc5ccc(Cl)cc5)(O4)C3C2=O)cc1 (stereo unspecified) | ? | -3% | ? | 28% | 1% | 8.2µM*
COC(=O)C1=CN(c2ccc(OC)cc2OC)C(N)=C(C#N)C1c1ccccc1F (stereo unspecified) | / | / | 1.5µM* | / | / | ?
COc1cc(NC(=O)c2cccc3c(-c4cccnc4)coc23)cc(OC)c1OC | / | / | ? | / | 3% | 7.3µM*
CCOc1ccc(N=Nc2c(=O)[nH]n3c(=O)cc(C)[nH]c23)cc1 | 1% | -3% | 23µM* | -8% | -1% | ?
COc1ccccc1CNC(=O)C1CC2Cn3c(nc4cc(C)c(C)cc43)C2N1C (stereo unspecified) | 1% | -4% | 13µM* | 18% | 0% | i
Cc1cc(C)c(C#N)c(SCc2nc3ccccc3c(=O)[nH]2)n1 | 10µM* | 0% | i | ? | 11% | i
CCOC(=O)c1c(-c2ccccc2)csc1NC(=O)CSc1nc(C)cc(C)n1 | ? | -1% | i | 0% | 1% | i
CCOc1ccc(/C=C2\SC(=S)N(CCCC(=O)NCCCN3CCOCC3)C2=O)cc1 | ? | -1% | i | 16µM* | 8% | i
COc1cc(-c2nnc(-c3cccs3)o2)cc(OC)c1OC | 21% | 0% | i | -2% | 3% | ?
CN(C)CCOC(=O)c1ccc2[nH]c3c(c2c1)CSCC3 | -13% | -1% | i | 7.3µM* | 4% | i
Cc1cnc(C=NNC(N)=S)c2cccc(N)c12 | 25% | 0% | i | ? | -6% | 7.3µM*
O=C(c1ccncc1)N1N=C(c2ccc(Br)cc2)CC1c1ccccc1O (stereo unspecified) | ? | 1% | i | 6% | 2% | 21µM*
CCCN(CCC)S(=O)(=O)c1ccc(C(=O)Nc2nnc(COC)o2)cc1 | 1% | -13% | i | 0% | 2% | i
Cc1ccccc1C1=C/C(=C(\SS/C(C(=O)c2ccc(OCC(=O)O)c(Cl)c2Cl)=C2\C=C(c3ccccc3C)SS2)C(=O)c2ccc(OCC(=O)O)c(Cl)c2Cl)SS1 | -14% | -6% | i | 1% | 35µM* | ?
SMILES | MCF10A rerep | PTAP TSG101 blk | KB-3-1 cytotox | SW480 rerep | PINK1 modulator | KB-V1 cytotox
Fc1ccc(-c2cc(C(F)(F)F)nc(NCc3ccccc3)n2)cc1 | / | / | i | / | 10% | i
CCOC(=O)N1CCC(NC(=O)c2cc(COc3ccccc3SC)on2)CC1 | 17% | -2% | i | 7% | -1% | 9.2µM*
Cn1c(Cn2nnc3ccccc32)nnc1SCC(=O)N1c2ccccc2Sc2ccccc21 | ? | -14% | i | 4% | 2%[38.3 µM] | 16µM*
Cc1cc2c(cc1C)NC(CC(=O)NCc1ccccc1)C(=O)N2 (stereo unspecified) | 14µM* | 23% | i | ? | 4%[38.3 µM] | ?
NC(=S)NN=Cc1nccc2ccccc12 | ? | -2% | ? | 2.9µM* | -3% | i
Cc1ccc(OCCNC(=O)c2cccc(S(=O)(=O)NCc3ccccc3)c2)cc1 | 6.5µM* | -1% | 4.6µM* | 6.5µM* | -1% | 8.2µM*
O=C(Cc1ccccc1)NNC(=O)Nc1cccc(Cl)c1 | -1% | -1% | i | 14% | -2% | i
COc1ccc(C(=O)c2cn(Cc3cccc(C)c3)c3cc4c(cc3c2=O)OCCO4)cc1OC | / | / | i | / | -2% | i
Clc1ccc(C2=NNC(=NCc3ccc4c(c3)OCO4)SC2)cc1 | ? | 1% | ? | ? | 13% | 21µM*
COc1cccc(C2CCCN2Cc2nc(CCC(C)C)no2)c1 (stereo unspecified) | 19% | -3% | i | 2% | 12% | i
COc1ccccc1CNC(=O)CCn1c(=O)c2ccccc2n(CC(=O)Nc2ccc(C)cc2)c1=O | / | / | i | / | 7% | i
CCc1ccc(CNC(=O)Cn2ccc3cc(S(=O)(=O)N4CCCCCC4)ccc32)cc1 | / | / | i | / | 0% | i
O=S(=O)(c1ccc(-c2csc(=Nc3ccc(OC(F)(F)Cl)cc3)n2CCCO)cc1)N1CCCC1 | / | / | / | / | 7% | /
COc1ccc(C(=O)c2ccc3oc(-c4ccc(OC)cc4)c(-c4ccc(O)cc4)c3c2)cc1 | 18% | / | 18µM* | 6% | ? | ?
Cc1ccc(N2C(=O)[C@@H]3[C@H](C2=O)C2CCCN2[C@@H]3C(=O)c2ccccc2)cc1 (stereo partly specified) | ? | -13% | i | ? | 7% | i
CC(=NNC(=O)c1ccncc1)c1ccc2ccccc2c1O | 18µM* | ? | ? | 2.3µM* | 1% | ?
CC(C)(C)c1ccc(C(=O)NCC(c2cccs2)S(=O)(=O)c2cccs2)cc1 (stereo unspecified) | / | / | i | / | -1% | i
O=C(Nc1ccc(Nc2ccccc2)cc1)c1ccc(Br)o1 | 20% | 0% | ? | 3% | 2% | 13µM*
